Laboratory results reported in PubChem BioAssay (EPA / NIEHS).
Calls of active or inactive are those of the source. Rule for the calls: active = hit-call score of the fitted dose curve at least 0.9, where 1 is the maximum; inactive = score below 0.9.

Legend:
[1] = read-out: serum amyloid A (SAA), SAA1 (gene 6288); experiment: BSK_CASM3C_SAA: BioMAP Diversity Plus: CASM3C Assay for serum amyloid A (SAA) Biomarker Activity (AID 2283049); settings: primary human coronary artery smooth muscle cells; actives raise or lower the signal;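 note: SAA protein level quantified by ELISA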
[2] = BSK_CASM3C_SRB: Viability Assessment in the BioMAP Diversity Plus: CASM3C Assay (AID 2283050); settings: primary human coronary artery smooth muscle cells
[3] = read-out: Thrombomodulin, THBD (gene 7056); experiment: BSK_CASM3C_Thrombomodulin: BioMAP Diversity Plus: CASM3C Assay for Thrombomodulin Biomarker Activity (AID 2283051); settings: primary human coronary artery smooth muscle cells; actives raise or lower the signal;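 note: thrombomodulin protein level measured by ELISA 24 h after dosing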
[4] = read-out: Tissue Factor, F3 (gene 2152); experiment: BSK_CASM3C_TissueFactor: BioMAP Diversity Plus: CASM3C Assay for Tissue Factor Biomarker Activity (AID 2283052); settings: primary human coronary artery smooth muscle cells; actives raise or lower the signal;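 note: cell surface tissue factor protein level read by ELISA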
[5] = read-out: Interferon-gamma inducible Protein 10 (IP10), CXCL10 (gene 3627); experiment: BSK_hDFCGF_IP10: BioMAP Diversity Plus: hDFCGF Assay for Interferon-gamma inducible Protein 10 (IP10) Biomarker Activity (AID 2283053); settings: primary human foreskin fibroblasts; actives raise or lower the signal
Summary of the method: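 Human foreskin fibroblast primary cells (hDFCGF system) were dosed with chemical and assayed at 24 h; IP-10 measured by ELISA. Activity fitted bidirectionally relative to DMSO negative control as baseline.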

[6] = read-out: Urokinase-type plasminogen activator receptor (uPAR), PLAUR (gene 5329); experiment: BSK_CASM3C_uPAR: BioMAP Diversity Plus: CASM3C Assay for Urokinase-type plasminogen activator receptor (uPAR) Biomarker Activity (AID 2283054); settings: primary human coronary artery smooth muscle cells; actives raise or lower the signal;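 note: cell-surface uPAR protein level quantified by ELISA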
[7] = read-out: Vascular cell adhesion molecule 1 (VCAM1), VCAM1 (gene 7412); experiment: BSK_CASM3C_VCAM1: BioMAP Diversity Plus: CASM3C Assay for Vascular cell adhesion molecule 1 (VCAM1) Biomarker Activity (AID 2283055); settings: primary human coronary artery smooth muscle cells; actives raise or lower the signal;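 note: VCAM-1 protein level quantified by ELISA on the cells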
[8] = read-out: Collagen III, COL3A1 (gene 1281); experiment: BSK_hDFCGF_CollagenIII: BioMAP Diversity Plus: hDFCGF Assay for Collagen III Biomarker Activity (AID 2283056); settings: primary human foreskin fibroblasts; actives raise or lower the signal
Summary of the method: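 Human foreskin fibroblast primary cultures sampled 24 h after dosing; Collagen III quantified by ELISA. Signal fitted bidirectionally against DMSO baseline.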

[9] = read-out: Epidermal growth factor receptor (EGFR), EGFR (gene 1956); experiment: BSK_hDFCGF_EGFR: BioMAP Diversity Plus: hDFCGF Assay for Epidermal growth factor receptor (EGFR) Biomarker Activity (AID 2283057); settings: primary human foreskin fibroblasts; actives raise or lower the signal
Summary of the method: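 Primary human foreskin fibroblasts were exposed to compound for 24 h, after which cell-surface EGFR was quantified by ELISA. Activity was fitted bidirectionally against the DMSO negative control as baseline.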

[10] = read-out: Interleukin-8 (IL8), CXCL8 (gene 3576); experiment: BSK_hDFCGF_IL8: BioMAP Diversity Plus: hDFCGF Assay for Interleukin-8 (IL8) Biomarker Activity (AID 2283058); settings: primary human foreskin fibroblasts; actives raise or lower the signal
Summary of the method: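 Primary human foreskin fibroblasts (hDFCGF system) dosed with chemical; IL-8 measured by ELISA 24 hours later. Bidirectional curve fitting relative to DMSO baseline; cytotoxicity tracked in parallel cultures by SRB total protein staining.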

[11] = BSK_hDFCGF_Proliferation: Cell Proliferation Assessment in the BioMAP Diversity Plus: hDFCGF Assay (AID 2283059); settings: primary human foreskin fibroblasts;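 note: curves fitted for both rise and fall of signal versus DMSO baseline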
Summary of the method: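 Sub-confluent human foreskin fibroblast cultures receive test chemical […]. Relative cell number is quantified by sulforhodamine B staining (0.1%, after 10% TCA fixation) at 560 nm, with bidirectional fitting referenced to DMSO.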

[12] = read-out: Macrophage colony-stimulating factor (MCSF), CSF1 (gene 1435); experiment: BSK_hDFCGF_MCSF: BioMAP Diversity Plus: hDFCGF Assay for Macrophage colony-stimulating factor (MCSF) Biomarker Activity (AID 2283060); settings: primary human foreskin fibroblasts; actives raise or lower the signal
Summary of the method: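 Human foreskin fibroblast primary cultures; M-CSF measured by ELISA 24 hours after chemical dosing. Bidirectional fitting relative to DMSO, with overt cytotoxicity tracked by parallel SRB total-protein staining (0.1% SRB, 10% TCA fixation, 560 nm).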

[13] = BSK_hDFCGF_SRB: Viability Assessment in the BioMAP Diversity Plus: hDFCGF Assay (AID 2283061); settings: primary human foreskin fibroblasts;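 note: cells exposed to compound for 24 h before the read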
Summary of the method: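 Human foreskin fibroblasts in 96-well plates were treated 24 h. Total protein was measured by 0.1% SRB staining after 10% TCA fixation, read at 560 nm. Data were fitted bidirectionally against DMSO.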

[14] = read-out: TIMP metallopeptidase inhibitor 1 (TIMP1), TIMP1 (gene 7076); experiment: BSK_hDFCGF_TIMP1: BioMAP Diversity Plus: hDFCGF Assay for TIMP metallopeptidase inhibitor 1 (TIMP1) Biomarker Activity (AID 2283062); settings: primary human foreskin fibroblasts; actives raise or lower the signal
Summary of the method: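 Human foreskin fibroblast primary cultures dosed for 24 h; secreted/surface TIMP-1 quantified by ELISA. Bidirectional curve fitting against DMSO baseline; cytotoxicity tracked in parallel cultures by SRB total-protein staining.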

[15] = read-out: Monokine induced gamma interferon (MIG), CXCL9 (gene 4283); experiment: BSK_hDFCGF_MIG: BioMAP Diversity Plus: hDFCGF Assay for Monokine induced gamma interferon (MIG) Biomarker Activity (AID 2283063); settings: primary human foreskin fibroblasts; actives raise or lower the signal
Summary of the method: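 MIG/CXCL9 measured by ELISA 24 h after dosing primary human skin fibroblasts. Activity fitted in both directions against DMSO controls. Cytotoxicity was checked in parallel cultures by SRB staining read at 560 nm.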

[16] = read-out: Matrix Metallopeptidase 1 (MMP1), MMP1 (gene 4312); experiment: BSK_hDFCGF_MMP1: BioMAP Diversity Plus: hDFCGF Assay for Matrix Metallopeptidase 1 (MMP1) Biomarker Activity (AID 2283064); settings: primary human foreskin fibroblasts; actives raise or lower the signal
Summary of the method: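 Primary human foreskin fibroblasts exposed to chemicals for 24 h; MMP1 measured by ELISA. Cytotoxicity tracked by SRB staining in parallel cultures; bidirectional fit relative to DMSO.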

[17] = read-out: Vascular cell adhesion molecule 1 (VCAM1), VCAM1 (gene 7412); experiment: BSK_hDFCGF_VCAM1: BioMAP Diversity Plus: hDFCGF Assay for Vascular cell adhesion molecule 1 (VCAM1) Biomarker Activity (AID 2283065); settings: primary human foreskin fibroblasts; actives raise or lower the signal;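 for AC50: VCAM-1 protein level quantified by ELISA after 24 h chemical exposure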
Summary of the method: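 Human foreskin fibroblast primary cells dosed with chemical, VCAM-1 measured by ELISA at 24 h. Bidirectional curve fitting relative to DMSO as negative control/baseline.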

[18] = read-out: Plasminogen activator inhibitor-1 (PAI1), SERPINE1 (gene 5054); experiment: BSK_hDFCGF_PAI1: BioMAP Diversity Plus: hDFCGF Assay for Plasminogen activator inhibitor-1 (PAI1) Biomarker Activity (AID 2283066); settings: primary human foreskin fibroblasts; actives raise or lower the signal
Summary of the method: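 Human foreskin fibroblasts in the hDFCGF system were dosed with compound for 24 h; PAI-1 was quantified by ELISA. Bidirectional curve fitting used DMSO as negative control and baseline.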

[19] = read-out: Intercellular Adhesion Molecule 1 (ICAM1), ICAM1 (gene 3383); experiment: BSK_KF3CT_ICAM1: BioMAP Diversity Plus: KF3CT Assay for Intercellular Adhesion Molecule 1 (ICAM1) Biomarker Activity (AID 2283067); settings: primary human keratinocytes with fibroblasts; actives raise or lower the signal
Summary of the method: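 Human keratinocyte–foreskin fibroblast co-culture was treated for 24 h. Cell-surface ICAM-1 was quantified by ELISA, fitted bidirectionally relative to DMSO. Cytotoxicity was checked in parallel cultures by SRB total-protein staining.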

[20] = read-out: Interferon-gamma inducible Protein 10 (IP10), CXCL10 (gene 3627); experiment: BSK_KF3CT_IP10: BioMAP Diversity Plus: KF3CT Assay for Interferon-gamma inducible Protein 10 (IP10) Biomarker Activity (AID 2283068); settings: primary human keratinocytes with fibroblasts; actives raise or lower the signal
Summary of the method: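 ELISA read-out of IP-10 after 24 h chemical dosing of human skin primary co-culture (keratinocytes, foreskin fibroblasts). Gain or loss of signal relative to DMSO, bidirectional curve fit.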

CCOP(=S)(Oc1cnc(C(C)(C)C)nc1)OC(C)C (centres undefined)
outcome [1]: inactive | outcome [2]: inactive | AC50 [3]: 20 µM (active) | outcome [4]: inactive | AC50 [5]: 29.2 µM (active) | outcome [6]: inactive | outcome [7]: inactive | AC50 [8]: 31.3 µM (active) | outcome [9]: inactive | outcome [10]: inactive | AC50 [11]: 31.7 µM (active) | AC50 [12]: 20 µM (active) | AC50 [13]: 37 µM (active) | outcome [14]: inactive | AC50 [15]: 31.6 µM (active) | outcome [16]: inactive | AC50 [17]: 26.8 µM (active) | outcome [18]: inactive | outcome [19]: inactive | AC50 [20]: 18.4 µM (active)

CC1(C(=O)Nc2ccc(O)c(Cl)c2Cl)CCCCC1
outcome [1]: inactive | outcome [2]: inactive | outcome [3]: inactive | outcome [4]: inactive | outcome [5]: inactive | outcome [7]: inactive | outcome [8]: inactive | outcome [9]: inactive | outcome [10]: inactive | outcome [11]: inactive | outcome [12]: inactive | outcome [13]: inactive | outcome [14]: inactive | outcome [15]: inactive | outcome [16]: inactive | outcome [17]: inactive | outcome [18]: inactive | outcome [19]: inactive | outcome [20]: inactive

COP(=O)(NC(C)=O)SC (centres undefined)
outcome [1]: inactive | outcome [2]: inactive | outcome [3]: inactive | outcome [4]: inactive | outcome [5]: inactive | outcome [6]: inactive | outcome [7]: inactive | outcome [8]: inactive | outcome [9]: inactive | outcome [10]: inactive | outcome [11]: inactive | outcome [12]: inactive | outcome [13]: inactive | outcome [14]: inactive | outcome [15]: inactive | outcome [16]: inactive | outcome [17]: inactive | outcome [18]: inactive | outcome [19]: inactive | outcome [20]: inactive
